Measurements: the supplement of paper PMC11732987, “Enantioselective OTUD7B fragment discovery through chemoproteomics screening and high-throughput optimisation” (Communications Chemistry, 2025)

Tests used:
Experiment in all cases: log2 ratio of Biotin-Ahx-Ub-VS probe labelling (fragment/DMSO); higher = less target engagement (more negative = stronger competition), active = hit call of the paper (q ≤ 0.05, log2 ratio ≤ -1)
Settings in all cases: compound concentration: 200 uM; treatment time: 3 h
[1] = biological target: T1, USP19 (UniProt O94966)
T1 sequence (whole entry): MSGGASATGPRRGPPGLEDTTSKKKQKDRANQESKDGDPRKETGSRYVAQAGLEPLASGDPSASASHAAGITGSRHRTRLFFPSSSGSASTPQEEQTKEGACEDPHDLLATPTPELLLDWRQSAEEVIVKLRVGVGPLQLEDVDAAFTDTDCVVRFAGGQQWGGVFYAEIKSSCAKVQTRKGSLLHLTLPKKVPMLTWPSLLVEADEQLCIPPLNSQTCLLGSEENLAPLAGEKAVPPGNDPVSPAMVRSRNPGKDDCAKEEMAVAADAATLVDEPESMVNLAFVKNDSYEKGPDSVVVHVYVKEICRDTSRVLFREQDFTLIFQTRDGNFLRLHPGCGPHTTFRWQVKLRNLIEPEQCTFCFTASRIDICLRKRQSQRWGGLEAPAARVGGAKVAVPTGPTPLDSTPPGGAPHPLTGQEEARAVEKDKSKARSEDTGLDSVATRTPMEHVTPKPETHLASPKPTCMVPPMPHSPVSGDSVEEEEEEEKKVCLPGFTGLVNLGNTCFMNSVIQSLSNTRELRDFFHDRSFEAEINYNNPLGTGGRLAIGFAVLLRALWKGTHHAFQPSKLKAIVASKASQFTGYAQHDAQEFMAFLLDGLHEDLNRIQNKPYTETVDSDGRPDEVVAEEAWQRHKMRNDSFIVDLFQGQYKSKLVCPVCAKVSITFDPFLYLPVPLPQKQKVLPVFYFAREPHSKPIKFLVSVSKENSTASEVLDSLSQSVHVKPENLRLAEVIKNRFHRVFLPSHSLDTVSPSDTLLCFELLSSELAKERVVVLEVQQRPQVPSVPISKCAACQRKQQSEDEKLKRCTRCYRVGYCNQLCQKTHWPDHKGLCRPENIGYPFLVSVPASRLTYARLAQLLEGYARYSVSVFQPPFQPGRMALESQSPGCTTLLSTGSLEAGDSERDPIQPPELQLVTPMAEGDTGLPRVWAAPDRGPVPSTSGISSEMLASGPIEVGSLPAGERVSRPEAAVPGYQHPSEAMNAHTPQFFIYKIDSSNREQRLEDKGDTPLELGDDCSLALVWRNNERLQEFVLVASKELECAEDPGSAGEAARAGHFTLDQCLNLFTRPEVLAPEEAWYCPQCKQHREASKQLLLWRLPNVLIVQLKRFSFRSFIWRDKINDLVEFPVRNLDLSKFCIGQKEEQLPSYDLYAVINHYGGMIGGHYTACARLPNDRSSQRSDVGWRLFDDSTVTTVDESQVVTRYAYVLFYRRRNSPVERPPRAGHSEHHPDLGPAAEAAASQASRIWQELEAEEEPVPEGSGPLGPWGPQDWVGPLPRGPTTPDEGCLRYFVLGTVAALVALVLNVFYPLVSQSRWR
Outline: (§1)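 Each value is an average log2 ratio of fragment to vehicle, tested by unpaired t-test. The underlying Spectronaut label-free quantities were global-median-normalised, and only proteins with ≥2 unique peptides were included. Triplicate HEK293T lysate samples (495 µg) were exposed to fragment at 200 µM or vehicle for 3 h, then to Biotin-Ahx-Ub-VS at 0.5 µM final for 1 h, before NeutrAvidin enrichment of labelled DUBs, LysC and trypsin digestion, and diaPASEF LC-MS/MS.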

[2] = biological target: USP24 (UniProt Q9UPU5)
USP24, sequence (Q9UPU5 whole entry): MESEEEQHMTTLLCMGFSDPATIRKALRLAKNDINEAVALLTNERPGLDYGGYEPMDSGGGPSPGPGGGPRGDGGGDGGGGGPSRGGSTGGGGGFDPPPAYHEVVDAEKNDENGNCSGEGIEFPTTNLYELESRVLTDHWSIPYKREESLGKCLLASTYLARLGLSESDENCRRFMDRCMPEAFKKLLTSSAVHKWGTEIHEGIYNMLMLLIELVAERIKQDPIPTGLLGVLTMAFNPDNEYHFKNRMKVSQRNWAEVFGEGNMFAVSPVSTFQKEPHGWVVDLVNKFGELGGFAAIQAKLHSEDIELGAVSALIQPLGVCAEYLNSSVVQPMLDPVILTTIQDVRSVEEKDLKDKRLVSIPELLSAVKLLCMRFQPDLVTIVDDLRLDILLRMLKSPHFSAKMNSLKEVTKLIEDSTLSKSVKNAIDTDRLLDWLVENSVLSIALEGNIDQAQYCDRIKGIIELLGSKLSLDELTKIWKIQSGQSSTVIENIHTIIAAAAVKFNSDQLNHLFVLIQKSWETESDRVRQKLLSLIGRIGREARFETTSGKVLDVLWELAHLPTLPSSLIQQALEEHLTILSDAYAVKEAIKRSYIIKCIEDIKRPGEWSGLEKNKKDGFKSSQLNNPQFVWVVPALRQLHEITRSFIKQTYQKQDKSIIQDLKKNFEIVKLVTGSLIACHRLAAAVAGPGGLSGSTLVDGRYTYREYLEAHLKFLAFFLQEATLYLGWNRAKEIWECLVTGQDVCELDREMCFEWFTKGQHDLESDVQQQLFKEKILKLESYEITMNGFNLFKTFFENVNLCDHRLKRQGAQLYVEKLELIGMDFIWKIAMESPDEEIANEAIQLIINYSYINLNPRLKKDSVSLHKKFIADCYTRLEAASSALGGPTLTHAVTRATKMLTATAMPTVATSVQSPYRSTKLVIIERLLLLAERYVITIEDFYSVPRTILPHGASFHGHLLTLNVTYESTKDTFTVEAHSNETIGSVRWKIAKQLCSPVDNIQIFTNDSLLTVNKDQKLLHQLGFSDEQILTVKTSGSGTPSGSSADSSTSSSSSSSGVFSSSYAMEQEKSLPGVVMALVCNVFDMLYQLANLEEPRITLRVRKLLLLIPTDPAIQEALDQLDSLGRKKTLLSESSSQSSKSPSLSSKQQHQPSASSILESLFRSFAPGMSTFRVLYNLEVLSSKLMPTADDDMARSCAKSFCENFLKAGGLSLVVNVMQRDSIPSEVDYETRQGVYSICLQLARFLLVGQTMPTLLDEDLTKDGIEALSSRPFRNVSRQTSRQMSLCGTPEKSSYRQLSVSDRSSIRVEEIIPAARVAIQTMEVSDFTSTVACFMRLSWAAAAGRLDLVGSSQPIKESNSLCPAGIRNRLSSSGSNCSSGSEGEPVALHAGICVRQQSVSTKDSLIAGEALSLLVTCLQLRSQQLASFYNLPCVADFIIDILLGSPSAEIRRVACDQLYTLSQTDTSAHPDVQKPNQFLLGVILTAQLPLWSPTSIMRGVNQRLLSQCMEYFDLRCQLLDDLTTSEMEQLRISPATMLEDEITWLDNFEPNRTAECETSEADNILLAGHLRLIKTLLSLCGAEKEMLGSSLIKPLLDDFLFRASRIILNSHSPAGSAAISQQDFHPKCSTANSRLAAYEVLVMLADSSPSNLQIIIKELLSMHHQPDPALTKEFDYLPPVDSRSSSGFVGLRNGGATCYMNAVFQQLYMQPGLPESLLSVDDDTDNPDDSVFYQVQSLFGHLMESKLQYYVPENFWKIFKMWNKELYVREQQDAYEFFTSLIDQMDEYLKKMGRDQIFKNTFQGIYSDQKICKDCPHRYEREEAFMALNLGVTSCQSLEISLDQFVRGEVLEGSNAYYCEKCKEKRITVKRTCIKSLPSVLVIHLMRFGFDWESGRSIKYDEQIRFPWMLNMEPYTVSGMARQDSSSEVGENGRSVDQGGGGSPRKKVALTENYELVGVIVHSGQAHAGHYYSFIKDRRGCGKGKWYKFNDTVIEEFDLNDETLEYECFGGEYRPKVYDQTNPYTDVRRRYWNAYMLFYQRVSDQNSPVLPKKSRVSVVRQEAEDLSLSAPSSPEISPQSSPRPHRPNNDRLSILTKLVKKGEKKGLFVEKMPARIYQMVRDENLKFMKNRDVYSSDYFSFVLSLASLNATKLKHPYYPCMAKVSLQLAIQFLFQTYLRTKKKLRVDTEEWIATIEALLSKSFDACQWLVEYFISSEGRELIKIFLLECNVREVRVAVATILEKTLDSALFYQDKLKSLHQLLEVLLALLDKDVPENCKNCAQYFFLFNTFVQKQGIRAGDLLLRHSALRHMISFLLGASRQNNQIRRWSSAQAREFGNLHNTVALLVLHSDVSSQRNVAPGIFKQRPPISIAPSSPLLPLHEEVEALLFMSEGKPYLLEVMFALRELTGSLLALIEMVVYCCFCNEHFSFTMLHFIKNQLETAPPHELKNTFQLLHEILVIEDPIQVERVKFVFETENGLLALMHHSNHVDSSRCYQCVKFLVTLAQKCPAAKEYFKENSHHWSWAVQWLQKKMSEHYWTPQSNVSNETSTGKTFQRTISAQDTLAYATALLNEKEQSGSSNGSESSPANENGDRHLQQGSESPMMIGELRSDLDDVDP
Outline: as §1

[3] = biological target: T2, USP25 (UniProt Q9UHP3)
T2 sequence (whole entry): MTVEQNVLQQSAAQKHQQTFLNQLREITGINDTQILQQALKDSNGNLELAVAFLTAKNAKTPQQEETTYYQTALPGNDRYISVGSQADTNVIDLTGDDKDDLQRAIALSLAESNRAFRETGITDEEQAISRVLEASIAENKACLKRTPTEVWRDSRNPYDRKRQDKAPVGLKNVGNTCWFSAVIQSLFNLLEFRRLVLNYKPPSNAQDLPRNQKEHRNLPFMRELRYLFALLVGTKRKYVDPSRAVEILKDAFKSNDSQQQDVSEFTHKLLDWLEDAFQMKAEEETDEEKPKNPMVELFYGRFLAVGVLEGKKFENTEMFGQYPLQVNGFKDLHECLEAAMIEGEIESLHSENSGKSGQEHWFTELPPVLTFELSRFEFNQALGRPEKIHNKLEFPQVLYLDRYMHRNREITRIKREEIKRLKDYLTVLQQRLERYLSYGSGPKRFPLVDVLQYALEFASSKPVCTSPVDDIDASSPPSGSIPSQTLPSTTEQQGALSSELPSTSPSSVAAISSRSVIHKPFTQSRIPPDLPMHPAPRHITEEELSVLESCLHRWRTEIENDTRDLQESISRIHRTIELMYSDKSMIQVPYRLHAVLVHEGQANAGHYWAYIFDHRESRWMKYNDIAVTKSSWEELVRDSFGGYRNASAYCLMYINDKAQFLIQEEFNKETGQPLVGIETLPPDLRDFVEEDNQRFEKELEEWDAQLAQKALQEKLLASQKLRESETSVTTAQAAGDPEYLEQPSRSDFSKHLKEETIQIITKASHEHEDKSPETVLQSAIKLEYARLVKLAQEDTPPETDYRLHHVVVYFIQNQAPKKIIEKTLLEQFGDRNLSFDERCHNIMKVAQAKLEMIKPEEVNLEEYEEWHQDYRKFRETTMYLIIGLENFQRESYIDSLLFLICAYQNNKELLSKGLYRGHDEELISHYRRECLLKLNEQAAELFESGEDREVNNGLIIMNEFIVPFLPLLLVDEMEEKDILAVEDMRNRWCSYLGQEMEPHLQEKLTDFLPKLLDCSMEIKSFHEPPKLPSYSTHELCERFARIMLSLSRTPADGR
Outline: as §1

[4] = biological target: T3, USP28 (UniProt Q96RU2)
T3 sequence (whole entry): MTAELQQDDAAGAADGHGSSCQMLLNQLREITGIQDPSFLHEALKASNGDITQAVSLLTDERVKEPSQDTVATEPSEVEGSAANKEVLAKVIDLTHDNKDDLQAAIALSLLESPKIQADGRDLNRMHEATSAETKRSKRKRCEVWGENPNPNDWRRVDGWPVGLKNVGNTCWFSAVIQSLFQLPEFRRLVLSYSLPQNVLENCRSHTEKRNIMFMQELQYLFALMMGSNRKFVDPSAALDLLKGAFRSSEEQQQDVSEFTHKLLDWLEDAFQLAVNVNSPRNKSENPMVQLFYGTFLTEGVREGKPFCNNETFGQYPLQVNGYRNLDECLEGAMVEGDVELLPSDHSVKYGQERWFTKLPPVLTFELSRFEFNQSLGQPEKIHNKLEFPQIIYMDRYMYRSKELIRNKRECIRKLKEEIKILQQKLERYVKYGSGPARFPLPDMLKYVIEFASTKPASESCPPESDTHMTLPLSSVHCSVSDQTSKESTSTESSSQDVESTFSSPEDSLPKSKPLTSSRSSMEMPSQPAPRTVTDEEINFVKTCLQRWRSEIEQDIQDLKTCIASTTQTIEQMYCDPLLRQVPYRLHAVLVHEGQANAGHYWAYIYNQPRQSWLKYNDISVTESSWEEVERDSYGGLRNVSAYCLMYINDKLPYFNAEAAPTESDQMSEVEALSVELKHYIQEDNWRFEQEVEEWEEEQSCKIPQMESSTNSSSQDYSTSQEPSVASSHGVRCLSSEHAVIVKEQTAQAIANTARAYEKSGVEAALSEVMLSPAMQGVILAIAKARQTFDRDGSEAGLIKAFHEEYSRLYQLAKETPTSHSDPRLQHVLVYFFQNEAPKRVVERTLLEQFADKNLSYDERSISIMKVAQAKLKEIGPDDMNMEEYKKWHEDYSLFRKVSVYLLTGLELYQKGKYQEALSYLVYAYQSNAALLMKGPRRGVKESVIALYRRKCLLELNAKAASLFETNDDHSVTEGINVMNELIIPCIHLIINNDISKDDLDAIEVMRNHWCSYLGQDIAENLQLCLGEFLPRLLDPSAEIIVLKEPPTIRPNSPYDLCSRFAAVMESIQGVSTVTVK
Outline: as §1

Measured: log2 ratio of Biotin-Ahx-Ub-VS probe labelling

CN(CCC(O)c1ccc(Br)cc1)C(=O)CCl (centres undefined)
inactive: [1] -0.439 | [2] -0.901 | [3] -0.071 | [4] -0.457
